Source: PubChem BioAssay
Rows were chosen to be rich in hits. Some 3.4% of all compounds tested hit in one or more screens of this group.
VDR inh: inhibitors of human vitamin D receptor. VDR-SRC2-3 peptide fluorescence polarization, 2 h. P11473. Potency, µM, for the others: max response, negative = inhibition, hits mostly inhibitors. actives 0.93% (n = 400,000); further: on the % scale 0 is the no-effect control and ±100 the full control effect
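Two reagent solutions held at 4 deg C in the dark were dispensed, compounds pinned at 23 nl, and the mixture incubated 2 h at room temperature. Read-out: fluorescence polarization of VDR–SRC2-3 peptide binding.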
PKM2 act: increases activity of human pyruvate kinase M2. P14618. purified PKM2, Kinase-Glo ATP luminescence, activation; response scale: 0% is enzyme alone, no compound. Potency, µM (titrated, usually from 57.5 µM), inactives show top-dose activation, hits mostly activators. actives 0.34% (n = 260,000); further: on the % scale 0 is the no-effect control and ±100 the full control effect; nearly all actives have a fitted effect of over 55% in size
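Purified hPK-M2 (>95%) run at intermediate activity with 0.1 mM ADP and 0.5 mM PEP in 50 mM imidazole pH 7.2, KCl, MgCl2; 1 h room temperature. ATP formed read by Kinase-Glo luminescence; normalized to uninhibited and no-enzyme controls.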
PLK1 PBD inh: blocks phosphopeptide binding to human PLK1 polo-box domain. Plk1 PBD binding of FITC phosphopeptide, fluorescence polarization. AID 720504. actives 2.8% (n = 360,000). Potency, µM, for the others: max response, negative = inhibition, most hits filed as inhibitors; further: series mostly up to about 57 µM; on the % scale 0 is the no-effect control and ±100 the full control effect; nearly all actives have a fitted effect of over 65% in size
GLS inhibitor: glutaminase GLS (human) inhibition; actives 0.21% (n = 410,000); Potency, µM (doses to about 45.5 µM), inactives show at the highest dose activity change, negative = inhibition, most hits filed as inhibitors; O94925; GLS enzymatic activity, qHTS titration; further: on the % scale 0 is the no-effect control and ±100 the full control effect
Target sequence (O94925 whole entry, looked up): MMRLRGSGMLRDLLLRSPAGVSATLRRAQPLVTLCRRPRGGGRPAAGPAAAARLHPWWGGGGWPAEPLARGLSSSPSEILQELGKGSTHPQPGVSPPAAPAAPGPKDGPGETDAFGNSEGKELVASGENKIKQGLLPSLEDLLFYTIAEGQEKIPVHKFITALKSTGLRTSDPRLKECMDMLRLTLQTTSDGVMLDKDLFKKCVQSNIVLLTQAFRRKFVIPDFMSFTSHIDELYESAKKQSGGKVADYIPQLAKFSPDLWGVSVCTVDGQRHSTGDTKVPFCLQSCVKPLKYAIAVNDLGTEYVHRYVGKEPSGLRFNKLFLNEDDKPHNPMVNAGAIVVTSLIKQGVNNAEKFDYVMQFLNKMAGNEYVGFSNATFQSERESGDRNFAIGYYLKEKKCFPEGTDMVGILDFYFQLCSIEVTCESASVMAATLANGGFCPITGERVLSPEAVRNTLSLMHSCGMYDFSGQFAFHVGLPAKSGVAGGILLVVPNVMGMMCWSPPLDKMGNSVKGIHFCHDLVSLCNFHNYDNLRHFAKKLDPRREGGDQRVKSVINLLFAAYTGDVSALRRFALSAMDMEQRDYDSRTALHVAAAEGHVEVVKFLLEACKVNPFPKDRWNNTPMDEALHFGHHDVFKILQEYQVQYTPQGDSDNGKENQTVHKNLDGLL
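Coupled fluorescence readout: glutamate oxidase/HRP/Amplex Red detect glutamate formed by hKGA from L-glutamine (1 mM solution added). Buffer 45 mM KH2PO4 pH 8.2, 0.02% Tween-20; reads at t0 and 30 min RT.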
KAT2A inh: blocks human GCN5L2 histone acetyltransferase; Q92830; GCN5L2 HAT assay, ThioGlo1 CoA-SH fluorescence; Potency, µM (highest dose often 58.9 µM), inactives show top-dose activity change, negative = inhibition, hits mostly inhibitors; actives 0.21% (n = 390,000); further: on the % scale 0 is the no-effect control and ±100 the full control effect
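Titration-based screen in which CoA formation is detected via maleimide probe ThioGlo1 (50uM) turning fluorescent on thiol reaction; substrates H3(1-25) 75uM and acetyl-CoA 70uM, GCN5L2 20nM, 20 min incubation at room temperature.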
Mito fusion act: inhibitors of mitochondrial division or activators of mitochondrial fusion. Potency, µM (series often up to 46.1 µM), without a hit: at the top dose growth rescue (activation), most hits filed as activators. S. cerevisiae fusion-defective mutant growth rescue, CellTiterGlo 48 h. AID 485298. actives 0.23% (n = 320,000); further: % of control where 0% means no effect; nearly all actives have a fitted effect of over 45% in size
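Read-out: ATP-based luminescence (CellTiterGlo, 10 min ambient) reporting growth of fusion-defective ts yeast after 48 hours at 37C on glycerol/ethanol YPEG medium in the presence of compound.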
An asterisk follows results filed as active; ? = inconclusive; · = no result given. The call rests on the fitted dose curve; in most records, active means well fitted curve in the direction sought with a large enough effect; inconclusive means small, poorly fitted or top-dose-only effect, or another doubt; inactive means no such curve, though single readings can be large; an effect the other way counts as inactive or inconclusive. Potency means the concentration at half of the fitted maximal effect.

SMILES	VDR inh	PKM2 act	PLK1 PBD inh	GLS inhibitor	KAT2A inh	Mito fusion act
COc1ccc(N2CCN(S(=O)(=O)c3ccc(OC)cc3)CC2)cc1	3%	11%	?	50%	-7%	0%
C[C@H]1CC[C@H]2C(=O)N3[C@H](c4ccccc4Br)[C@@H](C)CC[C@H]3C(=O)N2[C@@H]1c1ccccc1Br	·	-3%	·	·	-8%	22µM*
c1ccc2c(c1)CN1CCCC1=N2	-2%	·	-20%	10%	10%	5%
COc1ccc(OC)c(Nc2nc(=O)c3cccnc3s2)c1	45µM*	8.9µM*	6.7µM*	?	?	-19%
Cc1ccc(C)c(S(=O)(=O)ON2C(=O)c3ccccc3C2=O)c1	20µM*	17%	2.7µM*	26%	0%	-1%
O=c1[nH]c(N2CCCCC2)nc2ncn(Cc3ccccc3)c12	?	-4%	27µM*	34%	17%	0%
O[C@@H]1CCN2Cc3ccccc3N=C12	3.5µM*	·	·	·	?	·
Cc1ccc([N+](=O)[O-])cc1S(=O)(=O)n1ccnc1C	?	4%	4.2µM*	?	0%	-3%
CCc1cccc(CC)c1NC(=O)CSc1nnc(C2CC2)n1C	89µM*	-7%	-6%	-3%	-1%	-4%
COc1cc(NC(=O)c2ccccc2)c(C)cc1NC(=O)CC(CC(=O)O)c1ccccc1 (stereo unspecified)	4%	·	-1%	6%	22%	-11%
Cc1c(C(=O)N2CCN(c3cccc(Cl)c3)CC2)cccc1[N+](=O)[O-]	?	1%	30µM*	3%	-7%	15%
Cc1cc2oc(C(=O)Nc3ccc(S(=O)(=O)N4CCC(C)CC4)cc3)cc(=O)c2cc1C	-1%	·	·	-1%	-2%	·
N#Cc1cc2c(nc1SCc1ccccc1)CCCCC2	-21%	8%	3.8µM*	-29%	0%	2%
COc1ccc(-c2n[nH]c(=S)n2-c2cc(OC)ccc2OC)cc1	3%	-2%	-2%	-18%	-3%	-8%
Cc1cc(Cl)c(C)c(S(=O)(=O)N2CCN(CC(=O)N3CCOCC3)CC2)c1Cl	-13%	·	-14%	6%	0%	-4%
COc1cc(OC)cc(N2CC(C)(C)C2=O)c1	-24%	2%	21µM*	-7%	-10%	2%
Cc1nn(CC(=O)OCC(=O)Nc2ccccc2[N+](=O)[O-])c(C)c1[N+](=O)[O-]	-10%	3%	7%	-9%	0%	-4%
O=C(C1CCC(=O)N(C2CC2)C1)N1CCC(Oc2cccc(F)c2)CC1 (stereo unspecified)	11%	-10%	-23%	9%	?	-1%
CCOc1ccc(C(=O)Nc2ccc(-c3nc4cc(CC)ccc4o3)cc2)cc1	-2%	·	·	1%	2%	·
CCc1ccc(S(=O)(=O)c2nnn3c2nc(NCCNC(C)=O)c2ccccc23)cc1	-12%	11µM*	-9%	0%	-3%	-4%
Cc1nc(-c2ccc(NC(=O)/C=C\C(=O)O)cc2)cs1	-4%	0%	21µM*	0%	-1%	1%
CC(C)c1ccc(/C=C/C2=NNC(=O)CC2)cc1	?	-2%	9.5µM*	0%	-16%	3%
CCCCC(=O)N1C(C)CCC1C (stereo unspecified)	·	·	24µM*	-6%	·	·
c1ccc2[nH]c(NCCCN3CCOCC3)nc2c1	3%	0%	1%	31%	-3%	-4%
CN(C(=O)CSc1nc2c(c(=O)[nH]1)CCCC2)C1CCCCC1	-12%	-17%	27µM*	9%	-5%	3%
CCc1cccc(NS(=O)(=O)c2ccc(-n3cccn3)cc2)c1	-19%	?	30µM*	-15%	-9%	32%
